Where “and” joins values, the source holds several entries; their conditions need not be identical. Equal values may be shown once. Where a name gives a salt, the structure may show the parent alone.
How the values were obtained:
Assay in all cases: cell viability relative to vehicle control; higher = less cytotoxic
Settings in all cases: 10 µM
K562 = system: K562
In short: (§1)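 Mutant clones made by CRISPR editing and their isogenic wild-type counterparts, from four leukaemia lines, were exposed to a single 10 µM dose of each library compound for 48 h. The supernatant was then removed and CellTiter-Glo luminescence was read. Viability was reported as percent of the on-plate vehicle control.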

MARIMO = system: MARIMO
In short: as §1

MOLM14 = system: MOLM14
In short: as §1

OCI-AML2 = system: OCI-AML2
In short: as §1

Structure (SMILES) | cell viability (K562; SRSF2 genotype: SRSF2 P95H/wt) | cell viability (K562; SRSF2 genotype: SRSF2 wt/wt) [%] | cell viability (MARIMO; SRSF2 genotype: SRSF2 P95H/wt) [%] | cell viability (MARIMO; SRSF2 genotype: SRSF2 wt/wt) [%] | cell viability (MOLM14; SRSF2 genotype: SRSF2 P95H/wt) [%] | cell viability (MOLM14; SRSF2 genotype: SRSF2 wt/wt) [%] | cell viability (OCI-AML2; SRSF2 genotype: P95H/wt) [%] | cell viability (OCI-AML2; SRSF2 genotype: wt/wt) [%]
Cc1cc(Nc2cc(N)ncn2)c(=O)n2c1C(=O)NC21CCCCC1 | 89.2% and 85.2% | 87.7 | 86 | 98.2 | 83.5 | 92 | 89 | 88.5
CS(=O)(=O)c1ccc(-c2cnc(N)c(C(=O)Nc3ccccc3)n2)cc1 | 108% and 109% | 116 | 113 | 110 | 109 | 110 | 98.9 | 91.7
C=C[C@@H]1C[C@]1(NC(=O)[C@@H]1C[C@@H](Oc2ncc(OC)c3ccc(Cl)cc23)CN1C(=O)[C@@H](NC(=O)OC(C)(C)C)C(C)(C)C)C(=O)NS(=O)(=O)C1CC1 [Asunaprevir] | 88.6% and 75.8% | 78.8 | 103 | 109 | 96.3 | 97.9 | 108 | 110
C[C@@H]1O[C@@H](OC[C@H]2O[C@@H](Oc3cc(O)c4c(c3)O[C@H](c3ccc(O)c(O)c3)CC4=O)[C@H](O)[C@@H](O)[C@@H]2O)[C@H](O)[C@H](O)[C@H]1O [Eriocitrin] | 110% and 103% | 108 | 105 | 100 | 117 | 110 | 98.4 | 94.6
Cc1c(Cl)cccc1Nc1ccccc1C(=O)O [Tolfenamic acid] | 103% and 101% | 101 | 107 | 102 | 99.8 | 102 | 106 | 106
CC(C)NCC(O)COc1ccc(CCOCC2CC2)cc1 (stereo not given) [Betaxolol hydrochloride (Betoptic)] | 97.5% and 96.6% | 94.3 | 103 | 107 | 99.5 | 99.7 | 91.2 | 99.6
Cc1nc(NC(=O)N2CCC[C@H]2C(N)=O)sc1-c1csc(C(C)(C)C)n1 | 98.3% and 99.5% | 89.9 | 64.9 | 63.3 | 72 | 86.6 | 61.8 | 61.9
CC(=O)OCC(=O)[C@@]12N=C(C)O[C@@H]1C[C@H]1[C@@H]3CCC4=CC(=O)C=C[C@]4(C)[C@H]3[C@@H](O)C[C@@]12C [Deflazacort (Calcort)] | 98.4% and 102% | 103 | 95 | 109 | 103 | 97 | 91.4 | 114
O=C(C=Cc1ccccc1)NC(NC(=S)Nc1ccc(Cl)cc1)C(Cl)(Cl)Cl (stereo not given) | 81.5% and 86.5% | 86.9 | 102 | 104 | 90.4 | 96 | 99.1 | 100
NC1(C(=O)N[C@@H](CCO)c2ccc(Cl)cc2)CCN(c2ncnc3[nH]ccc23)CC1 | 82.6% and 83.6% | 79 | 66.6 | 67.1 | 28.5 | 33.3 | 59.8 | 55.8
COc1ccc2c(c1)c(CC(=O)O)c(C)n2C(=O)c1ccc(Cl)cc1 [Indometacin Sodium] | 97.1% and 90.1% | 101 | 96.7 | 103 | 105 | 101 | 98.3 | 110
COc1ccc(NC(=O)c2ccc(C(=N)N(C)C)cc2)c(C(=O)Nc2ccc(Cl)cn2)c1 [Betrixaban] | 89.2% and 82.7% | 86.6 | 82.8 | 90.1 | 95.6 | 96.2 | 85.8 | 74.6
CC1=C(CC(=O)O)c2cc(F)ccc2/C1=C\c1ccc([S+](C)[O-])cc1 (stereo not given) [Sulindac (Clinoril)] | 109% and 99.8% | 96.8 | 88.6 | 112 | 92.5 | 100 | 94.2 | 102
CN(C)C(=O)[C@H](O)[C@H](Cc1ccccc1)NC(=O)c1cc2cc(Cl)ccc2[nH]1 | 92.2% and 98.4% | 98 | 95.3 | 98.2 | 88.9 | 104 | 90 | 84.7
COc1ccccc1N1CCN(CCCNc2cc(=O)n(C)c(=O)n2C)CC1 [Urapidil hydrochloride] | 102% and 95.6% | 96.9 | 97.8 | 102 | 99.6 | 98 | 96.8 | 95.2
COC(=O)Nc1nc2cc([S+]([O-])c3ccccc3)ccc2[nH]1 (stereo not given) [Oxfendazole] | 50.5% and 57.7% | 58.5 | 55.2 | 49.4 | 70.5 | 70.4 | 80 | 78
O=c1c(O)c(-c2ccc(O)c(O)c2)oc2cc(O)ccc12 [Fisetin (Fustel)] | 102% and 108% | 105 | 104 | 100 | 86.8 | 103 | 102 | 95.1
Cc1ccc(C(C)C)cc2c(C)ccc1-2 [Guaiazulene] | 97.5% and 99% | 110 | 102 | 101 | 93.5 | 105 | 107 | 93.4
Cc1cnc(NC(=O)C2=C(O)c3ccccc3S(=O)(=O)N2C)s1 [Meloxicam (Mobic)] | 98.6% and 90.8% | 90 | 86.4 | 103 | 90.8 | 92.7 | 86.6 | 99.4
O=C(O)c1ccc(N2C(=O)C(=Cc3ccc(-c4ccc([N+](=O)[O-])cc4)o3)C=C2c2ccccc2)cc1 | 86.8% and 85.4% | 84.5 | 104 | 108 | 82.2 | 94 | 97.9 | 98.2

Structure (SMILES) | cell viability (K562; SRSF2 genotype: SRSF2 P95H/wt) | cell viability (K562; SRSF2 genotype: SRSF2 wt/wt) [%] | cell viability (MARIMO; SRSF2 genotype: SRSF2 P95H/wt) [%] | cell viability (MARIMO; SRSF2 genotype: SRSF2 wt/wt) [%] | cell viability (MOLM14; SRSF2 genotype: SRSF2 P95H/wt) [%] | cell viability (MOLM14; SRSF2 genotype: SRSF2 wt/wt) [%] | cell viability (OCI-AML2; SRSF2 genotype: P95H/wt) [%] | cell viability (OCI-AML2; SRSF2 genotype: wt/wt) [%]
CCC1CC(=Cc2cccnc2)C(=O)C(=Cc2cccnc2)C1 (stereo not given) | 21.1% and 19.7% | 17.9 | 0.77 | 0.8 | 0.49 | 0.29 | 0.25 | 0.31
C=C(C)[C@@H]1CC[C@]2(C(=O)O[C@@H]3O[C@H](CO[C@@H]4O[C@H](CO)[C@@H](O[C@@H]5O[C@@H](C)[C@H](O)[C@@H](O)[C@H]5O)[C@H](O)[C@H]4O)[C@@H](O)[C@H](O)[C@H]3O)CC[C@]3(C)[C@H](CC[C@@H]4[C@@]5(C)CC[C@H](O[C@@H]6OC[C@H](O)[C@H](O)[C@H]6O[C@@H]6O[C@@H](C)[C@H](O)[C@@H](O)[C@H]6O)[C@@](C)(CO)[C@@H]5CC[C@]43C)[C@@H]12 [Anemoside B4] | 93.9% and 103% | 92 | 96.1 | 110 | 96.9 | 97.4 | 93.2 | 105
Cc1cc(NS(=O)(=O)c2ccc(N)cc2)no1 [Sulfamethoxazole sodium] | 107% and 94.7% | 100 | 101 | 110 | 102 | 104 | 93.1 | 109
COc1cc(-c2oc3cc(O)cc(O)c3c(=O)c2OC2OC(COC3OC(C)C(O)C(O)C3O)C(O)C(O)C2OC2OC(C)C(O)C(O)C2O)ccc1O (stereo not given) [Typhaneoside] | 103% | 98.7 | 93.9 | 106 | 98.5 | 106 | 110 | 105
C=CC(=O)N1CCC[C@@H](n2nc(-c3ccc(Oc4ccccc4)cc3)c(C(N)=O)c2N)C1 [Btk inhibitor 2] | 81.6% and 89.2% | 84.8 | 79.8 | 90.2 | 25.4 | 25.4 | 48.2 | 52.1
COc1c(N2C[C@@H]3CCCN[C@@H]3C2)c(F)cc2c(=O)c(C(=O)O)cn(C3CC3)c12 [Moxifloxacin hydrochloride] | 104% and 99.6% | 93.3 | 101 | 105 | 92.9 | 98.5 | 90.4 | 97.2
CC(C)CC(NC(=O)C(Cc1ccccc1)CC(O)C(Cc1ccccc1)NC(=O)OC(C)(C)C)C(=O)NC(Cc1ccccc1)C(N)=O (stereo not given) | 106% and 109% | 111 | 106 | 99.5 | 108 | 106 | 112 | 120
CN(C)C(=S)NN=C(c1ccccn1)c1ccccn1 | 30% and 40.3% | 30.9 | 11.5 | 20.1 | 1.77 | 0.87 | 10.9 | 10.6
CCCCCCCCCCCCCCCc1cccc(O)c1C(=O)O [Anacardic Acid] | 88.9% and 86.6% | 84.8 | 81.7 | 86.7 | 86.3 | 82.9 | 87.5 | 83.5
CCCCNc1ncc(-c2ccc(CN3CCOCC3)cn2)c(NC2CCC(O)CC2)n1 (stereo not given) | 70.7% and 94.8% | 88 | 60.7 | 62.3 | 7.3 | 4.78 | 16.1 | 22.9
CCCCCCCC(=O)N[C@H](CN1CCCC1)[C@H](O)c1ccc2c(c1)OCCO2 [Eliglustat (Tartrate)] | 95.2% and 103% | 99.4 | 91.1 | 89.7 | 90 | 99.9 | 94 | 97.1
Cc1ccc(-n2nc(C(C)(C)C)cc2NC(=O)Nc2ccc(OCCN3CCOCC3)c3ccccc23)cc1 [BIRB 796 (Doramapimod)] | 80.2% and 83.8% | 92.3 | 81.8 | 104 | 81.4 | 88.1 | 93.7 | 101
CCC(C)CC(C)CCCCCCCCC(=O)NC1CC(O)C(O)NC(=O)C2C(O)CCN2C(=O)C(C(O)CC(N)=O)NC(=O)C(C(O)C(O)c2ccc(O)cc2)NC(=O)C2CC(O)CN2C(=O)C(C(C)O)NC1=O (stereo not given) [Pneumocandin B0] | 96.7% and 91.6% | 90 | 97 | 95.1 | 93.5 | 98.7 | 95.7 | 91.8
COc1ccc(-c2oc3c(CC=C(C)C)c(O)cc(O)c3c(=O)c2O[C@@H]2O[C@@H](C)[C@H](O)[C@@H](O)[C@H]2O)cc1 [Baohuoside I] | 101% and 98.2% | 90.4 | 94.6 | 107 | 87.8 | 88.5 | 101 | 107
Oc1ncnc2[nH]ncc12 [Allopurinol (Zyloprim)] | 99% and 99.5% | 104 | 97.1 | 98.3 | 99.3 | 96 | 101 | 104
CC(CCC(=O)NCCS(=O)(=O)O)C1CCC2C3C(O)CC4CC(O)CCC4(C)C3CCC12C (stereo not given) [Taurochenodeoxycholic acid] | 104% and 101% | 99.3 | 103 | 108 | 104 | 104 | 109 | 97.8
Oc1cc(O)c2c(c1)OC(c1ccc(O)c(O)c1)C(OC1(c3ccc(O)c(O)c3)Oc3cc(O)cc(O)c3C(O)C1O)C2 (stereo not given) [Proanthocyanidins] | 102% and 105% | 104 | 107 | 98.7 | 89.9 | 102 | 92.6 | 101
O=C(c1ccc(Cl)cc1Cl)n1nnc2ccccc21 | 54.8% and 62.1% | 70.3 | 48.4 | 46.2 | 59.3 | 49.6 | 37.9 | 29.3
C=C1CC2(O)OC3(CC2C(C)C)C(C)CCC13 (stereo not given) [Curcumol] | 106% and 101% | 102 | 112 | 107 | 97.8 | 108 | 99.9 | 102
Cc1ccc(/C=C2/C(=O)C3(C)CCC2C3(C)C)cc1 (stereo not given) [4-Methylbenzylidene camphor] | 105% and 97.8% | 96.1 | 90 | 108 | 95.5 | 104 | 89.4 | 99.7

Source: the supplement of paper PMC10981050
